“And” between values parts separate entries of the source, which are not always exact repeats. Equal values may be shown once. Compounds without any hit were thinned out: in the full panel of roughly 83,000, 20% have a hit.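 Method: cells in 96-well plates; compound added at one concentration; 48 h incubation; percent growth measured; values under 10 scored active.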 Values without a mark were called inactive. The source made the active and inactive calls.
Tests used:
Test in all cases: NCI-60 one-dose screen, 48 h (100 = growth as untreated, 0 = no growth, -100 = all killed)
[1] = tested on: HCT-15 colon; settings: 10 µM unless noted
[2] = tested on: HT29 colon; settings: 10 µM unless noted
[3] = tested on: SNB-75 CNS; settings: 10 µM unless noted
[4] = tested on: SNB-19 CNS; settings: 10 µM unless noted
[5] = tested on: U251 CNS; settings: 10 µM unless noted
[6] = tested on: PC-3 prostate; settings: 10 µM unless noted
[7] = tested on: SK-MEL-5 melanoma; settings: 10 µM unless noted
[8] = tested on: UACC-62 melanoma
[9] = tested on: LOX IMVI melanoma; settings: 10 µM unless noted
[10] = tested on: SK-MEL-28 melanoma; settings: 10 µM unless noted

| SMILES | growth [1] | growth [2] | growth [3] | growth [4] | growth [5] | growth [6] | growth [7] | growth ([8]; 10 µM unless noted) | growth [9] | growth [10] | growth ([8]; 10 µM) [%] | growth ([8]; 100 µM) |
| --- | --- | --- | --- | --- | --- | --- | --- | --- | --- | --- | --- | --- |
| CCOCCC(=O)O | 108% | 104% | 93.3% | 109% | 106% | 91.7% | 96.1% | 102% | 102% | 109% |  |  |
| CCCC(=O)Oc1ccc(CC)cc1 | 99.5% | 108% | 88.8% | 109% | 98.4% | 101% | 106% | 105% | 97.8% | 117% |  |  |
| O=C(O)c1ccc2c3ccc(C(=O)O)c4c(C(=O)O)ccc(c5ccc(C(=O)O)c1c25)c43 | 108% | 111% | 85.4% | 96.8% | 106% | 101% | 102% | 90.9% | 92.7% | 112% |  |  |
| COc1ccc(/C=C/C(=O)O)cc1OC | 106% and 103% | 106% and 97.3% | 96.5% and 103% | 102% and 107% | 100% and 103% | 95.1% and 98.3% | 98% and 97.9% | 98.9% and 97.5% | 100% and 98.9% | 111% and 115% |  |  |
| CC(=O)Nc1ccc2oc(=O)ccc2c1 | 107% | 106% | 89% | 102% | 108% | 100% | 97.8% | 93.9% | 99.7% | 115% |  |  |
| OCc1ccccc1F | 15% | 31.3% | 126% | 103% | 80.5% | 71.9% | 95.7% | 84% | 75.8% | 103% |  |  |
| O=C(O)C1CSCN1 (stereo not given) | 109% and 96.3% | 104% | 109% and 73.5% | 105% and 94% | 104% and 97.6% | 99.4% and 112% | 135% | 105% and 96% | 108% and 102% | 117% and 114% |  |  |
| CC(=O)/C(N=Nc1ccc(S(=O)(=O)c2ccc(N=N/C(C(C)=O)=C(/C)O)cc2)cc1)=C(\C)O | 106% | 102% | 97.7% | 114% | 101% | 92.1% | 108% | 114% | 99.1% | 113% |  |  |
| COc1ccc(CCO)cc1 | 102% | 94.3% | 101% | 100% | 95.5% | 91.9% | 100% | 98.5% | 99.5% | 111% |  |  |
| COc1ccc(C(=O)C(O)c2ccc(OC)cc2)cc1 (stereo not given) | 110% and 107% | 106% and 111% | 98% and 94.1% | 109% and 111% | 105% and 95.7% | 93.9% and 92.2% | 105% | 100% and 105% | 96.4% and 98.4% | 114% and 109% |  |  |
| C#CCOC(=O)C(N)CS (stereo not given) | 100% | 110% | 81.9% | 99.7% | 101% | 90.5% |  |  | 101% | 94.9% | 88.5 | 87.6% and 90.2% |
| O=C1C=CC(n2cc(F)c(=O)[nH]c2=O)O1 (stereo not given) | 57.8% | 39.4% | 79.8% | 79% | 82.2% | 92.9% | 60.4% | 44.5% | 54.8% | 75.1% |  |  |
| COC(=O)c1nc(N)nc(C(=O)OC)c1C(=O)c1cccc2ccccc12 | 102% | 104% | 104% | 103% | 108% | 97% | 98.9% | 97.2% | 95.3% | 106% |  |  |
| CCNC1=CC(=O)c2ncccc2C1=O | 10.8% | 8.49% (active) | -91% (active) | 19.6% | 30.7% | 44.7% |  | -95.3% (active) | -35.3% (active) | -37% (active) |  |  |
| CC(C)(C(=O)c1cccnc1)c1cccnc1 | 104% and 105% | 104% and 119% | 107% and 103% | 111% and 115% | 103% and 116% | 89.5% and 92.5% | 98.4% and 106% | 101% and 103% | 102% and 111% | 112% and 121% |  |  |
| CCCCC/C(C)=N\NC(N)=S | 79.4% | 55.3% | 86.6% | 105% | 80.2% | 89.4% |  | 96.2% | 95.6% | 94.2% |  |  |
| CCN(CC)C(=S)SCCO | 107% | 99.8% | 89.4% |  | 98.2% | 103% | 99.7% | 107% | 97% | 112% |  |  |
| CC(=O)Oc1ccc(C2(c3ccc(OC(C)=O)cc3)C(=O)Nc3ccccc32)cc1 | 67.3% and 73% | 112% and 131% | 85.3% and 158% |  | 108% and 102% | 65.3% and 52.3% | 96.8% and 95% | 84.2% and 87.3% | 53.9% and 46.7% | 99.6% and 108% |  |  |
| CCOC(=O)NC(N)=O | 105% and 98% | 99.9% and 106% | 84.3% and 87.6% |  | 101% and 96.4% | 99.3% and 92.8% | 101% | 103% | 97.9% and 94.7% | 112% and 108% |  |  |

From PubChem BioAssay (NCI)
